# Inconclusive results are not listed. A call without a number means that no potency is given here. Activity calls are given as the source filed them. Unless noted, calls come from the whole dose curve; as a rule, active = well fitted curve in the direction sought with a large enough effect; inconclusive = small, poorly fitted or top-dose-only effect, or another doubt; inactive = no such curve, though single readings can be large; an effect the other way counts as inactive or inconclusive.
# Experiments:
# [1] = molecular target: Cytochrome P450 3A4 (Homo sapiens) (UniProt P08684); test: qHTS Assay for Inhibitors and Substrates of Cytochrome P450 3A4 (AID 884); note: nearly all actives have a fitted effect of over 50% in size; note: potency is the fitted concentration of half-maximal effect
# Summary of the method: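 Luminescent readout of luciferin produced by CYP3A4 (20 nM) dealkylation of Luciferin-PPXE, 25 uM (its KM). NADPH-driven reaction ran 60 min at RT after 10 min compound preincubation; data scaled to 57 uM ketoconazole as 100% inhibition.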
# [2] = qHTS Assay for Lipid Storage Modulators (AID 1519; calls by dose curve); conditions: Drosophila S3 cells, BODIPY lipid droplet/cell ratio, laser cytometry, cells loaded with oleic acid; for activity change, negative = inhibition: at 57.5 µM (top of the series)
# Summary of the method: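 Cells seeded at 5,000 per well were treated with compounds over a concentration series and loaded with oleic acid (400 uM, as added). Lipid droplet fluorescence (488 nm excitation, 500-530 nm channel) was read by laser-scanning cytometry and normalized to 20 uM Triacsin C.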
# [3] = molecular target: Ubiquitin carboxyl-terminal hydrolase 1 (Homo sapiens) (UniProt O94782); test: Inhibitors of USP1/UAF1: Pilot qHTS (AID 504865);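 note: rhodamine fluorescence freed from ubiquitin-rhodamine substrate followed over time; top concentration of the series differs between compounds; nearly all actives have a fitted effect of over 35% in size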
# Summary of the method: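 In 50mM HEPES pH 7.8 containing 0.5mM EDTA, 1mM TCEP, 0.1 mg/ml BSA and 0.01% Tween-20, 1nM USP1/UAF1 is exposed to compound for 15 min, then Ub-Rho (150nM final) is added and fluorescence is read over time.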
# [4] = molecular target: DNA dC->dU-editing enzyme APOBEC-3G (Homo sapiens) (UniProt Q9HC16); test: qHTS for inhibitors of Vif-A3G interactions: Validation (AID 588379)
# Summary of the method: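 Yellow fluorescence (Ex 488, Em 500-530) of Vif-coexpressing HeLa A3G-eYFP cells, scanned by Acumen cytometer, reports blocked A3G degradation. Cells plated at 700/well overnight at 37 deg C before compound addition, then a further overnight compound incubation at 37 deg C.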
# [5] = Confirmation and Secondary Assay for Modulators of Hemoglobin Beta Chain Splicing at IVS2 654 locus (AID 910);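 note: HeLa cells stably carrying EGFP split by mutant beta-globin IVS2-654 intron; per-well total GFP intensity by laser scanning cytometry after 2-day treatment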
# Summary of the method: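 Readout: per-well total peak green fluorescence (488 nm ex, 500–520 nm em) from objects 5–250 µm, reflecting correct splicing of an EGFP-654 reporter. Compounds were applied for 2 days at 37 °C to overnight-plated HeLa EGFP-654 cells; controls were DMSO and 500 nM IVS2-654 PNA.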
# [6] = Confirmation and Secondary Assay for Modulators of Hemoglobin Beta Chain Splicing at IVS2 705 locus (AID 930);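 note: HeLa cells stably expressing the EGFP-705 splicing reporter; GFP fluorescence per well restored by corrected splicing of the IVS2-705 intron in EGFP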
# Summary of the method: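 Per-well GFP, captured at 1 x 8 µm resolution with 488 nm excitation, served as the read-out for HeLa EGFP-705 cells incubated 2 days with test compound versus DMSO.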
# [7] = molecular target: Cytochrome P450 3A4 (Homo sapiens) (UniProt P08684); test: qHTS Assay for Activators of Cytochrome P450 3A4 (AID 885); note: nearly all actives have a fitted effect of over 65% in size; note: potency is the fitted concentration of half-maximal effect
# Summary of the method: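 Human CYP3A4 dealkylates Luciferin-PPXE to luciferin, which luciferase detection converts to light. Substrate was at its KM (25uM), buffer 200mM KPO4, reaction 60 min at RT.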
# [8] = molecular target: Luciferin 4-monooxygenase (Photinus pyralis) (UniProt P08659); test: Biochemical firefly luciferase enzyme assay for NPC (AID 624030);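 note: purified P. pyralis luciferase at 10 nM with luciferin and ATP substrate; nearly all actives have a fitted effect of over 70% in size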
# Summary of the method: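 Direct inhibition of firefly luciferase enzyme (10 nM final, 50 mM Tris Acetate) assessed by luminescence within 5 minutes. Percent activity scaled between DMSO and PTC124 positive control, with concentration-effect curves classified by fit quality and response.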
# [9] = measured here: cell count channel max response
# [10] = measured here: lipid channel max response
# Sequence of Ubiquitin carboxyl-terminal hydrolase 1 (Homo sapiens) (O94782 whole entry, looked up): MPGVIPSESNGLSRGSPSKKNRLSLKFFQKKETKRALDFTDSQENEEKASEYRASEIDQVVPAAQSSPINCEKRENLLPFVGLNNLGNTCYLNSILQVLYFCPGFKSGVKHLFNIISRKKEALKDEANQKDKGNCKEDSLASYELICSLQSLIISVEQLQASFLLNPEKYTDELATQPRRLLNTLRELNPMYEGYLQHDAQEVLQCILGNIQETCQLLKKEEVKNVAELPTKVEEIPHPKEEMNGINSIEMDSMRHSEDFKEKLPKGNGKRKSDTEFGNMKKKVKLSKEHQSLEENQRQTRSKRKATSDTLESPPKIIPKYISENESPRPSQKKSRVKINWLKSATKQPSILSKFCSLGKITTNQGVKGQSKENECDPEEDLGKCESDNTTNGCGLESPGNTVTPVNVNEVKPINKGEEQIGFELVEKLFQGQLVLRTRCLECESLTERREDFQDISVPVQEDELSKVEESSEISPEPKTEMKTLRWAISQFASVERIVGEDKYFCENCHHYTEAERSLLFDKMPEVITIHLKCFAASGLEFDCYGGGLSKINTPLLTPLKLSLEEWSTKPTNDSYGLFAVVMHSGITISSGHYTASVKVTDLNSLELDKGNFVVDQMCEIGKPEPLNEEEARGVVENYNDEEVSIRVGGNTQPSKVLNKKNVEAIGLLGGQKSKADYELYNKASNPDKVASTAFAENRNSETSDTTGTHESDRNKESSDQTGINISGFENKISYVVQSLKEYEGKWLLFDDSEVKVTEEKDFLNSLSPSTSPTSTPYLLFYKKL
# Sequence of Cytochrome P450 3A4 (Homo sapiens) (P08684 whole entry, looked up): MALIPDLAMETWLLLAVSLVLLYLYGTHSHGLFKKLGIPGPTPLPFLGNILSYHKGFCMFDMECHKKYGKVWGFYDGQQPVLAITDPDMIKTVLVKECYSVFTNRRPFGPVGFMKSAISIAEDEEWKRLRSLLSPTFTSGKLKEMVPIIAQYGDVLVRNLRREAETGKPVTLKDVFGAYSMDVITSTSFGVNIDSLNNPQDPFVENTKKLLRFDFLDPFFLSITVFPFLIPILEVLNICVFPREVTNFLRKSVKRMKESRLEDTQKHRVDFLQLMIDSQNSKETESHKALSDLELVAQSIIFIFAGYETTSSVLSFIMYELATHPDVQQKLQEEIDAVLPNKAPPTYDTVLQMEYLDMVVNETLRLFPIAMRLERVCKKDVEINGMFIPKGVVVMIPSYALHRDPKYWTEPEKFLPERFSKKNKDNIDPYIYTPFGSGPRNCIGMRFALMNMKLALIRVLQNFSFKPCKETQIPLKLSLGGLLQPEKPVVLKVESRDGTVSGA
# Sequence of DNA dC->dU-editing enzyme APOBEC-3G (Homo sapiens) (Q9HC16 whole entry, looked up): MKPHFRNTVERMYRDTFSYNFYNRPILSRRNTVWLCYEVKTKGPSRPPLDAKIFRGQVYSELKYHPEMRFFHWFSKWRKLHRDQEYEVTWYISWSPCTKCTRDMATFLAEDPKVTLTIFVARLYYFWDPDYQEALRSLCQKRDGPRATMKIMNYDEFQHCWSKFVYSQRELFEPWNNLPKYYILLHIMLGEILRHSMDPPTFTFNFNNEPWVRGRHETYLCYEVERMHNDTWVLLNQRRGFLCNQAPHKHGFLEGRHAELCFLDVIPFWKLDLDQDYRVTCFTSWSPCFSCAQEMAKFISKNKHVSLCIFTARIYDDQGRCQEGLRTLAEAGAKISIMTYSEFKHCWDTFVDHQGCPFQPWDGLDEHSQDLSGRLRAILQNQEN
# Sequence of Luciferin 4-monooxygenase (Photinus pyralis) (P08659 whole entry, looked up): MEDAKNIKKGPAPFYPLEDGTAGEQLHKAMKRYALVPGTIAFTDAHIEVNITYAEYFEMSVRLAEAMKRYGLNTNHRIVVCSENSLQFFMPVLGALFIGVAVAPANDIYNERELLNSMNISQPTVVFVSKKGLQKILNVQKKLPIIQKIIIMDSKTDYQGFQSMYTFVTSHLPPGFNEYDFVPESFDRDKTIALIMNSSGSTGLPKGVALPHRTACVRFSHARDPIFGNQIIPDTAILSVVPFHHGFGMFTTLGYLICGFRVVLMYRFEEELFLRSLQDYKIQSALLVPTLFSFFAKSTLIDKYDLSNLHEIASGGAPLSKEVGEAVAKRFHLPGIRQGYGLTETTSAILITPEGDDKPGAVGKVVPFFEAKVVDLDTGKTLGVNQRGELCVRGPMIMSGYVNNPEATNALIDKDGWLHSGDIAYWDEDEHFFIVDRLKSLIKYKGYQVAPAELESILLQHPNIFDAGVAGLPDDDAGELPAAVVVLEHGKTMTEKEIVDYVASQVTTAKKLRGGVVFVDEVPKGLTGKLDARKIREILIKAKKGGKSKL
SMILES,Potency [1],"activity change, negative = inhibition [2]","max response [2, 9]","max response [2, 10]",Potency [3],outcome [4],Potency [5],Potency [6],Potency [7],Potency [8]
C=C1CC/C=C(\C)CC[C@@H]2[C@@H]1CC2(C)C,inactive,-10.6% (inactive),-19.4%,-26.5%,inactive,inactive,,,,
CC(C)CCCC(C)C1CCC2C3CC=C4CC(O)CCC4(C)C3CCC12C (configuration not stated),inactive,7.38% (inactive),5.9%,12%,inactive,inactive,,,,
Nc1ncnc2c1ncn2C1CC(O)C(CO)O1 (configuration not stated),inactive,-2.62% (inactive),-5.57%,-5.3%,inactive,inactive,inactive,inactive,,
CC(=O)OC1CC(O)C(C)(C)C2CC(OC(C)=O)[C@]3(C)C(CC[C@@]4(C)C(c5ccoc5)OC(=O)C5OC534)[C@]12C (some centres not stated),2.51 µM (active),4.32% (inactive),12.6%,20.3%,inactive,,inactive,inactive,inactive,
CC1(C)SC2C(NC(=O)C(N)c3ccccc3)C(=O)N2C1C(=O)O (configuration not stated),,7.23% (inactive),15.7%,29.5%,inactive,,inactive,inactive,,inactive
C[C@@H]1O[C@@H](O[C@H]2[C@H](Oc3cc(O)c4c(c3)O[C@H](c3ccc(O)cc3)CC4=O)O[C@H](CO)[C@@H](O)[C@@H]2O)[C@H](O)[C@H](O)[C@H]1O,inactive,-1.6% (inactive),-6.96%,-9.22%,inactive,inactive,,,,
CC(=O)OCC(=O)C1CCC2C3CCC4=CC(=O)CC[C@@]4(C)C3CC[C@]12C (some centres not stated),inactive,5.85% (inactive),5.1%,13.2%,inactive,,inactive,inactive,3.16 µM (active),
CC(=O)OC1C=C[C@]2(C)C(CC(OC(C)=O)[C@@]3(C)C4=CC(=O)OC(c5ccoc5)[C@]4(C)CCC23)C1(C)C (some centres not stated),inactive,-0.882% (inactive),-3.66%,1.1%,inactive,,inactive,inactive,12.6 µM (active),
C=C1C(C2(C)C=CC(=O)C(C)(C)C2CC(=O)OC)CC[C@@]2(C)C(c3ccoc3)OC(=O)C3OC132 (some centres not stated),2.51 µM (active),4.06% (inactive),5.07%,10.2%,inactive,,inactive,inactive,inactive,
O=c1ccn([C@H]2C[C@H](O)[C@@H](CO)O2)c(=O)[nH]1,inactive,5.4% (inactive),9.77%,16.3%,inactive,inactive,,,,
COC1C[C@@H](O[C@@H]2C(C)C(=O)OC(C)C(C)C(O)C(C)C(=O)[C@@]3(CO3)CC(C)C(OC3OC(C)CC(N(C)C)C3O)C2C)OC(C)[C@@H]1O (some centres not stated),6.31 µM (active),4.89% (inactive),4.4%,11%,inactive,,inactive,inactive,inactive,
O=c1cc(-c2cccc(O)c2)oc2ccc(O)cc12,3.98 µM (active),13.1% (inactive),3.49%,17.7%,inactive,,inactive,inactive,inactive,
